# Source: PubChem BioAssay AID624125 (The Scripps Research Institute Molecular Screening Center, 2012)
# About 2,600 (0.72%) of roughly 360,000 compounds were called active.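 Rule for the calls: active = inhibition above its plate's cutoff, the mean inhibition of sample wells plus 3 SD (cut at about 27% in these data); inactive = the rest.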 Only a selection was taken, and actives are over-represented in it overall.
# Biological target: Muscarinic acetylcholine receptor M4 (Homo sapiens) (UniProt P08173)
# Test: CHRM4 blockers of acetylcholine calcium response – CHO cells, Fluo-8 calcium fluorescence, primary screen (AID 624125);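 note: 0% = acetylcholine EC80 with DMSO and 100% = DMSO without agonist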
# Settings: CHO-hM4 cells, ACh EC80, Fluo-8 calcium fluorescence; at 3 µM; hits give high values
# Muscarinic acetylcholine receptor M4 (Homo sapiens), sequence (P08173 whole entry, looked up): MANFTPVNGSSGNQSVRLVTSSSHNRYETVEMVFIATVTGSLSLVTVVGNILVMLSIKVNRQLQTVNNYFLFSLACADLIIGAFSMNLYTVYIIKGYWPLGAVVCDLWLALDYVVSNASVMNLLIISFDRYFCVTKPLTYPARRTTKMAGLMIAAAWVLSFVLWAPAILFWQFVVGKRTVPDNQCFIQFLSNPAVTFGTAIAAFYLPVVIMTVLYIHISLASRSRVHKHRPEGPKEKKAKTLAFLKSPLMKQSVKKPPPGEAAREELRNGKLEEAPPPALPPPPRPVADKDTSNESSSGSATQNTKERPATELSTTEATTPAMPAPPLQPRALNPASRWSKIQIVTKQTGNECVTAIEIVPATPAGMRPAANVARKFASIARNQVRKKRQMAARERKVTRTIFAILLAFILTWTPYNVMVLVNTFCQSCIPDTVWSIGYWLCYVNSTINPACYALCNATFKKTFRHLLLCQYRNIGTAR
row,SMILES,inhibition
1,O=C(Cc1ccc(-n2c(=O)[nH]c3ccccc3c2=O)cc1)N1CCN(c2cccc(Cl)c2)CC1,-5% (inactive)
2,Cc1ccc(C(=O)NCC(c2cccs2)N(C)C)cc1S(=O)(=O)N1CCOCC1 (stereo not given),8.72% (inactive)
3,O=C(CNS(=O)(=O)c1ccc2c(c1)OCCCO2)N1CCN(c2ccc(F)cc2)CC1,-7.25% (inactive)
4,Cc1cc(=O)[nH]c(N/N=C/c2ccc3c(c2)OCCO3)n1,29.5% (active)
5,CCN(CC(=O)Nc1ccc(OC)cc1)C(=O)c1ccc(=O)n(Cc2ccccc2)n1,6.9% (inactive)
6,CCCS(=O)(=O)Nc1ccc(-c2cn3c(n2)SCC3)cc1,4.45% (inactive)
7,CCc1ccc(NC2Nc3cc(C)nn3S2)cc1 (stereo not given),4.8% (inactive)
8,CN(C)c1ccc(/C=C2\NC(=S)N(Cc3ccccc3)C2=O)cc1,44.5% (active)
9,O=[N+]([O-])c1cc(S(=O)(=O)CCCN2CCOCC2)ccc1F,-17.3% (inactive)
10,Cc1cc([N+](=O)[O-])c(NC2CCCCC2)c([N+](=O)[O-])c1,7.51% (inactive)
11,CC1CCCN(c2ccc(C(=O)NCCc3ccccc3)cn2)C1 (stereo not given),-4.49% (inactive)
12,CCCNC(=O)C[C@@H]1CC[C@@H]2[C@H](COC[C@H](O)CN2C(=O)c2cc(Cl)cc(Cl)c2)O1,2.23% (inactive)
13,CCOC(=O)C1C(C)C(C(C)(C)C)N(S(=O)(=O)c2ccc(C)cc2)C1c1ccccc1 (stereo not given),37.7% (active)
14,CN(C)c1ccc(CNC23CN4CN(CN(C4)C2)C3)cc1,3.33% (inactive)
15,CCc1ccc(CN(C)C(C)C(=O)Nc2ccc(S(=O)(=O)N3CCCC3)cc2)cc1 (stereo not given),26.6% (active)
16,Cc1ccc(C(=O)O)cc1S(=O)(=O)NCC1CCCO1 (stereo not given),0.46% (inactive)
17,CC1=NN(c2cccc(Cl)c2)C(=O)C12CC(C)=C(C)CS2 (stereo not given),-0.34% (inactive)
18,Cc1cccc(CS(=O)(=O)c2ncc(Cl)c(C(=O)Nc3ccc(F)cc3)n2)c1,33.5% (active)
19,CN(Cc1c(F)cccc1Cl)S(=O)(=O)c1cccs1,-12.9% (inactive)
20,CN(Cc1ccc(F)cc1Cl)S(=O)(=O)c1cccs1,-1.2% (inactive)
21,O=S1(=O)CCN(Cc2ccccc2)CC1,-1.75% (inactive)
22,CCC1OC(c2ccc([N+](=O)[O-])cc2)=Nc2ccccc21 (stereo not given),31.2% (active)
23,O=C(Nc1ccc(Cl)c(C(F)(F)F)c1)C1Cc2c(-c3ccccc3Oc3ccccc3)ccnc2O1 (stereo not given),6.27% (inactive)
24,C[C@H]1[C@H]2c3nc4ccccc4n3C[C@H]1ON2C1CCCCC1,-2.5% (inactive)

row,SMILES,inhibition
1,Clc1cccc(Cl)c1Cn1nnc(-c2cccs2)n1,-3.16% (inactive)
2,CCOC(=O)C1Nc2ccc(C(F)(F)F)cc2C2C=CCC12 (stereo not given),-1.13% (inactive)
3,CCOC(=O)C1(Cc2ccccc2C)CCCN(C(=O)CN2C(=O)CSC2=O)C1 (stereo not given),4.46% (inactive)
4,CCc1cc2c(NC3CCCC3)ncnc2s1,11.2% (inactive)
5,Cc1cc([N+](=O)[O-])c(=O)[nH]c1C,3.71% (inactive)
6,CCOC(=O)[C@H]1[C@H]2COc3cc(OC)ccc3[C@@H]2N2C(=O)CN(Cc3ccc(Cl)cc3)C(=O)[C@@]12C,2.23% (inactive)
7,CCOc1ccc(NS(=O)(=O)c2ccc(C(=O)NCC(c3ccccc3OC)N3CCCC3)cc2)cc1 (stereo not given),40.8% (active)
8,Cc1cc(=O)n2nc(N3CCCC3C(=O)NCCCN3CC(C)CC(C)C3)sc2n1 (stereo not given),-11.3% (inactive)
9,C=C(C)c1cccc(C(C)(C)NC(=O)NCCN(CC)CC)c1,61.6% (active)
10,Nc1ccc(SCCN2C(=O)c3ccccc3C2=O)cc1,2.61% (inactive)
11,O=C(COc1ccc(F)cc1Br)NCC1COc2ccccc2O1 (stereo not given),3.31% (inactive)
12,CN(CCc1ccccc1)c1ccc([N+](=O)[O-])cn1,10.7% (inactive)
13,COc1ccc2[nH]c3c(C)c4cc[n+](C)cc4c(C)c3c2c1,1.89% (inactive)
14,CCNC(=S)N(CCN(CC)CC)Cc1cc2cc3c(cc2[nH]c1=O)OCO3,1.79% (inactive)
15,CC(Sc1nncn1C)C(=O)Nc1cc(C(F)(F)F)ccc1N1CCOCC1 (stereo not given),-5.32% (inactive)
16,O=C(c1cc(COc2c(F)cccc2F)on1)N1CCSCC1,8.34% (inactive)
17,CCn1c(CNC(=O)c2cc(OC)c(OC)c(OC)c2)cc2cc(C)ccc21,28.2% (active)
18,COc1ccc(C(c2nnnn2Cc2cccs2)N2CCN(c3ccccc3)CC2)cc1OC (stereo not given),-1.13% (inactive)
19,O=C(Nc1ccc2c(c1)OCCO2)C(C1CC1)N1CCC(Cc2ccccc2)CC1 (stereo not given),28.2% (active)
20,Cc1cc(Cl)ccc1C(=O)C1CCCN(C(=O)CCN2CCCO2)C1 (stereo not given),4.93% (inactive)
21,C[N+]1(CC(O)COc2ccccc2)CCN(C(=O)c2ccc([N+](=O)[O-])cc2)CC1 (stereo not given),-5.14% (inactive)
22,CC(=O)N1CCc2c(sc(NC(=O)CCS(=O)(=O)c3ccc(C)cc3)c2C(N)=O)C1,-0.18% (inactive)
23,CC(C)c1ccc(OCC(O)Cn2cnc3ccccc32)cc1 (stereo not given),32% (active)
24,COc1ccc(N2CCN(C(=O)c3cn(C)c4ccc(S(=O)(=O)N5CCOCC5)cc4c3=O)CC2)cc1,-12.4% (inactive)

row,SMILES,inhibition
1,O=C(CS(=O)(=O)Cc1ccccc1)Nc1cccnc1,-2.16% (inactive)
2,O=C(CNS(=O)(=O)c1ccc(Br)s1)N1CCN(C(=O)c2ccco2)CC1,-1.1% (inactive)
3,CN1CCN(C(=O)N2c3ccccc3CCc3ccccc32)CC1,51% (active)
4,COc1ccc(CC(=O)Nc2c3c(nn2-c2cccc(Cl)c2)CS(=O)C3)cc1 (stereo not given),3.64% (inactive)
5,Cc1cccc(CSc2nnc(C)c(=O)n2N)c1,-5.35% (inactive)
6,CCOC(=O)[C@H]1[C@H]2COc3ccccc3[C@@H]2N2C(=O)CN(Cc3ccccc3)C(=O)[C@@]12C,-1.92% (inactive)
7,CCCCC[C@@H]1C=C(C(=O)OCC)[C@H](c2ccccc2)N1S(=O)(=O)c1ccc(C)cc1,-11.2% (inactive)
8,Cc1ccc(C2Nc3ccccc3C(=O)N2CCN2CCNC2=O)cc1 (stereo not given),-5.69% (inactive)
9,Cc1ccc(S(=O)(=O)N(Cc2ccc(Cl)cc2)c2ccccc2C(=O)NCc2cccnc2)cc1,2.37% (inactive)
10,COc1ccc(C(CNCC(=O)Nc2ccccc2F)N(C)C)cc1 (stereo not given),-5.27% (inactive)
11,CN(C)Cc1ccc(F)cc1Sc1cc(Cl)ccc1Cl,43.8% (active)
12,COc1cc(NC(=S)NNC(=O)CC(C)C)c(OC)cc1Cl,-7.19% (inactive)
13,Cc1ccc(-c2ccc(=O)n(Cc3ccc(F)cc3Cl)n2)cc1,0.63% (inactive)
14,Cn1cnnc1Sc1ccc(CN2CCN(C3CCCC3)C(CCO)C2)o1 (stereo not given),42.6% (active)
15,Cc1ccc(CN2CCN(Cc3ccc4ncccc4c3)CC2CCO)cc1 (stereo not given),-9.31% (inactive)
16,CCNc1nc(Oc2ccc(C(=O)OC)cc2)nc(N2CCOCC2)n1,2.43% (inactive)
17,Cc1cccc(NS(=O)(=O)c2ccc(C)c(C(=O)NCc3cccnc3)c2)c1,-6.05% (inactive)
18,COC(=O)c1ccc2nc(-c3cccc(Br)c3)c(Cc3ccc(OC)cc3C)n2c1,1.2% (inactive)
19,COc1ccc(C(=O)NC2CCCc3c2cnn3-c2cccc(C)c2C)c(OC)n1 (stereo not given),30.6% (active)
20,Cc1n[nH]c(=O)n1-c1ccc(Oc2ccccc2)cc1,-7.75% (inactive)
21,COC(=O)/C(=C1\Oc2ccc(C(C)(C)C)cc2S1)C(F)(F)F,-0.07% (inactive)
22,CCOC(=O)C1=CC[C@@H](c2ccccc2)N(S(=O)(=O)c2ccc(C)cc2)[C@H]1c1ccc(CC)cc1,-16.5% (inactive)
23,OC[C@@H]1CN(Cc2ccc(-c3ccccc3)cc2)C[C@H](n2cnc3c(NC4CCCC4)ncnc32)O1,19.1% (inactive)
24,COc1ccc(C(O)(C2CCCCC2)C(CN2CCCC2)c2ccccc2)cc1 (stereo not given),5.79% (inactive)

row,SMILES,inhibition
1,NC(=O)c1cc(S(=O)(=O)NCCCc2ccco2)cs1,3.61% (inactive)
2,CN(CC(=O)Nc1ccc(S(=O)(=O)N2CCCC2)cc1)Cc1ccc(Cl)c(Cl)c1,4.23% (inactive)
3,CCOC(=O)C1C(c2ccc(O)cc2)NC(=O)NC1(O)C(F)(F)F (stereo not given),5.66% (inactive)
4,O=CNc1cc(-c2ccc(C(=O)N3CCOCC3)cc2)cn2c(-c3ccc(F)cc3)cnc12,0.14% (inactive)
5,Cc1nc2sc(C(=O)c3ccccc3)c(N)c2c2c1CCCC2,29.8% (active)
6,COc1cccc(CC2(CO)CCN(Cc3cnc(-c4cccc(C)c4)nc3)CC2)c1,0.77% (inactive)
7,N/C(=N\OC(=O)Nc1ccc(Cl)c(Cl)c1)c1ncc(C(F)(F)F)cc1Cl,27% (active)
8,CCOC(=O)c1cnc(Nc2nc3ccccc3o2)nc1CSC(=S)N1CCCCC1,-1.75% (inactive)
9,O=C1C=C(c2ccc(Cl)cc2)C(=O)N1Nc1ccccc1,32% (active)
10,O=C1c2ccccc2C(=O)N1CCC(O)C[N+](=O)[O-] (stereo not given),-2.27% (inactive)
11,O=C(c1cccs1)C1C(c2ccc(Br)cc2)NC(=S)NC1(O)C(F)(F)F (stereo not given),77.3% (active)
12,C/C(=N\N1CCN(Cc2ccc(C)cc2)CC1)c1ccco1,1.69% (inactive)
13,Cc1ccc2c(C)c(C(=O)N(C)Cc3ccncn3)oc2c1C,-3% (inactive)
14,Cc1ccc(OC(=O)c2c(C)nn(-c3ccccc3)c2C)cc1,-5.29% (inactive)
15,C#CCNC(=O)C1=C[C@@H](c2ccccc2)[C@H](CCCO)[C@@H](OCC)O1,12.4% (inactive)
16,CCN(CC(=O)Nc1ccc(NC(C)=O)cc1)C(=O)C1CC(=O)N(Cc2ccc(C)cc2)C1 (stereo not given),-10% (inactive)
17,Cc1nc2c(OCc3ccc(Cl)cc3Cl)cccn2c1N(C)CC1CC1,38% (active)
18,CSc1ccccc1NC(=O)c1ccc2c(c1)CCN2S(C)(=O)=O,-5.17% (inactive)
19,O=C(N[C@@H](Cc1ccccc1)C(=O)OCc1ccccc1)c1nc[nH]c1C(=O)N[C@@H](Cc1ccccc1)C(=O)OCc1ccccc1,2.96% (inactive)
20,COc1ccccc1C(=O)NCCn1cc(SCC(=O)NCc2ccco2)c2ccccc21,6.25% (inactive)
21,CCCn1nc(C(=O)N2CCCc3ccccc32)c2ccccc2c1=O,3.11% (inactive)
22,CSc1nc2nc(-c3cccc(C(F)(F)F)c3)ccn2n1,-1.52% (inactive)
23,C=C(C)CNC(=S)Nc1ccc(S(=O)(=O)Nc2cnc3ccccc3n2)cc1,2.87% (inactive)
